The source of these data is ChEMBL document CHEMBL1157539, “Thousands of chemical starting points for antimalarial lead identification” (Nature, 2010).

Molecules are shown by their SMILES.

Common to all, as to format: functional
The test system of experiment [1] is Plasmodium falciparum. Briefly: GSK_TCMDC: Inhibition of Plasmodium falciparum 3D7 in whole red blood cells, using parasite LDH activity as an index of growth. Test compounds present at 2uM.
The subject of experiment [2] is Plasmodium falciparum. Kind of experiment: GSK_TCMDC: Inhibition of Plasmodium falciparum Dd2 in whole red blood cells, using parasite LDH activity as an index of growth. Test compounds present at 2uM.
Another experiment relates to HepG2. Kind of experiment: GSK_TCMDC: Percent inhibition of human HepG2 cell line. Test compounds present at 10uM.

In general, Inhibition refers to the drop in the measured response relative to a control, in per cent. A higher Inhibition goes with a strong effect. As to `Cc1cc(=NN=Cc2ccccc2F)c2ccccc2[nH]1`, the Inhibition in the experiment on Plasmodium falciparum [1] worked out at 100%; with Plasmodium falciparum [2], 81%; in the experiment with HepG2 it was 14%.
The matching figures for `Clc1ccc2c(NN=Cc3ccco3)ccnc2c1`: 100%, 96% and 3%.
The matching figures for `O=c1cc(NCCCNCc2cccc3c2OC(F)(F)O3)[nH]c2ccccc12`: 88%, 15% and 4%.
On the same counts, the results for `Nc1nc(-c2ccccn2)nc(-n2nc(-c3cccc(C(F)(F)F)c3)cc2N)n1.O=C(O)C(F)(F)F` are 87%, 74% and 14%.
As for `CCCCCCN1CCC(NCc2cccc3ccccc23)CC1.O=C(O)C(F)(F)F`, the Inhibition in the experiment with Plasmodium falciparum [1] was 95%; with Plasmodium falciparum [2] it was 12%; in the experiment on HepG2, 21%.
On to `Cl.Oc1ccc(Nc2nc(N3CCCC3)c3ccccc3n2)cc1`, for which the values for the Inhibition in the experiment with Plasmodium falciparum [1], in the experiment with Plasmodium falciparum [2] and in the experiment on HepG2 were 100%, 100% and 10%, respectively.
Take `Cc1cc(OCc2ccncc2)cc2c1C(=O)CC(C)(C)O2`: the figures for the Inhibition with Plasmodium falciparum [1], in the experiment on Plasmodium falciparum [2] and with HepG2 were 99%, 0% and 0%, respectively.
As to `COc1cc(NCC(C)CNCc2cn(Cc3ccccc3)c3ccccc23)nc2ccccc12` (centres undefined), the values for the Inhibition with Plasmodium falciparum [1], in the experiment on Plasmodium falciparum [2] and in the experiment with HepG2 were 90%, 55% and 21%, respectively.
On the same counts, the results for `FC(F)c1nc2ccccc2n1-c1nc(N2CCOCC2)nc(N2CCOCC2)n1` [ZSTK-474] are 99%, 99% and 47%.
As for `Cc1cc(N[C@@H](Cc2ccccc2)C(=O)Nc2ccccc2)nc(NCCc2ccccc2)n1.O=C(O)C(F)(F)F`, the results for the Inhibition in the experiment with Plasmodium falciparum [1], with Plasmodium falciparum [2] and in the experiment on HepG2 were 100%, 87% and 8%, respectively.
On the same counts, the results for `CC(=O)N1N=C(c2cccs2)Sc2c1nc(-c1ccc(Cl)cc1)n2C(C)=O` are 99%, 93% and 3%.
On the same counts, the results for `CCOc1ccc(C(=O)Nc2cc(Cl)ccc2O)cc1Cl` are 83%, 84% and 11%.
On the same counts, the results for `CCSc1nc2sc3c(c2c(=O)n1-c1ccccc1)CCN(C)C3` are 83%, 71% and 16%.
Take `CCOc1ccc2c(=NN=Cc3cccc(Cl)c3)cc(C)[nH]c2c1`: the Inhibition in the experiment on Plasmodium falciparum [1] was 93%; in the experiment on Plasmodium falciparum [2], 34%; in the experiment with HepG2 it was 0%.
Take `CC(=O)C1=NN(c2ccc(C)cc2)C(c2cccs2)N1c1ccccc1` (centres undefined): the Inhibition was determined as 89% in the experiment on Plasmodium falciparum [1], 64% in the experiment with Plasmodium falciparum [2] and 0% in the experiment with HepG2.
On the same counts, the results for `CCCC(C)n1ccc2c3c(N)nc(N)nc3ccc21` (centres undefined) are 94%, 91% and 70%.
For `O=C(NCCN1CCC(c2ccncc2)CC1)c1ccc(Nc2nccc(Nc3ccc(Oc4ccccc4)cc3)n2)cc1`, the figures for the Inhibition in the experiment on Plasmodium falciparum [1], with Plasmodium falciparum [2] and with HepG2 were 100%, 90% and 17%, respectively.
The matching figures for `COc1ccc(S(=O)(=O)N2CCOCC2)cc1NC(=O)c1cc2ccccc2o1`: 93%, 0% and 8%.
Regarding `Cc1cc(N[C@@H](Cc2ccccc2)C(=O)NCCc2ccccc2)nc(NCc2ccccc2C)n1.O=C(O)C(F)(F)F`, the Inhibition with Plasmodium falciparum [1] is recorded as 99%; in the experiment on Plasmodium falciparum [2] it was 85%; with HepG2, 37%.
Consider `O=C(NCc1ccc(Cl)cc1)c1ccc(CN2CCCN(Cc3cccc(O)c3)CC2)cc1.O=C(O)C(F)(F)F`, for which the Inhibition with Plasmodium falciparum [1] worked out at 82%; in the experiment on Plasmodium falciparum [2] it was 12%; with HepG2 it was 25%.
As for `CN(CCN)Cc1cccc(-c2ccc(-c3nc4cc(C(F)(F)F)ccc4[nH]3)s2)c1.O=C(O)C(F)(F)F`, the Inhibition in the experiment with Plasmodium falciparum [1] came out at 100%; in the experiment on Plasmodium falciparum [2], 92%; in the experiment on HepG2, 27%.
Consider `Cc1cccc(OC2CCN(c3ncc(C(=O)NCCCN4CCCC4=O)cc3Cl)CC2)c1`, for which the Inhibition in the experiment on Plasmodium falciparum [1] worked out at 96%; with Plasmodium falciparum [2], 95%; with HepG2 it was 7%.
`Cc1cccc2nc(-c3ccc(-c4cccc(NC(=O)NCc5cccc(F)c5)c4)cc3)[nH]c12`: the Inhibition with Plasmodium falciparum [1] amounted to 94%; in the experiment on Plasmodium falciparum [2] it was 5%; in the experiment with HepG2, 27%.
The matching figures for `Cc1cc(-c2ccc(O)c(CNC3CCCCC3)c2)cnc1N`: 100%, 100% and 27%.
The matching figures for `O=C(/C=C/c1ccc(Cl)c(Cl)c1)NC1CCC(CN2CCC(c3nc4ccccc4s3)CC2)CC1` (centres undefined): 87%, 32% and 50%.
The matching figures for `O=C(NCc1ccc(C(=O)NCc2cccc3ccccc23)cc1)c1ccc(O)c(-c2ccc(Cl)c(Cl)c2)c1`: 100%, 31% and 0%.
With `Br.Cn1c(=N)n(CC(=O)OCc2ccc(OCc3ccccc3)cc2)c2ccccc21`, the Inhibition came out at 100% with Plasmodium falciparum [1], 74% with Plasmodium falciparum [2] and 5% in the experiment on HepG2.
On the same counts, the results for `Cl.O=C(CCCC(=O)Nc1ccc(C2=NCCN2)cc1)Nc1ccc(C2=NCCN2)cc1` are 91%, 81% and 3%.
On the same counts, the results for `CCNc1cc(C(=O)N[C@@H](Cc2ccccc2)[C@H](O)CN[C@H](C)C(C)(C)C)cc(N2CCCCS2(=O)=O)c1.Cl` are 95%, 41% and 4%.
On the same counts, the results for `CC(C)COc1ccc(Cl)cc1Cc1ccc(-c2nc3ccc(Cl)cc3[nH]2)o1` are 97%, 96% and 19%.
With `Nc1nccc2ccc(-c3ccncc3)cc12`, the Inhibition is 96% in the experiment on Plasmodium falciparum [1], 95% in the experiment with Plasmodium falciparum [2] and 19% with HepG2.
On the same counts, the results for `CCn1c(C(C)C)cc2c3c(N)nc(N)nc3ccc21` are 92%, 0% and 67%.
Consider `O=C(CC(=O)C(F)(F)F)c1ccccc1[N+](=O)[O-]`, for which the Inhibition in the experiment on Plasmodium falciparum [1] turned out to be 97%; in the experiment on Plasmodium falciparum [2], 95%; in the experiment on HepG2, 65%.
`CC(C)CCNCc1ccc(OCc2cccc(C(=O)Nc3ccccc3)c2)c(I)c1.O=C(O)C(F)(F)F`: the Inhibition with Plasmodium falciparum [1] amounted to 100%; with Plasmodium falciparum [2] it was 59%; with HepG2, 25%.
On the same counts, the results for `COc1ccc(Nc2nc(N)c3cc(OC)c(OC)cc3n2)cc1OC.Cl` are 99%, 5% and 0%.
As to `C#C[C@H]1O[C@@H](n2cnc3c(Nc4cc(Br)cc(C(F)(F)F)c4)ncnc32)[C@H](O)[C@@H]1O`, the Inhibition with Plasmodium falciparum [1] worked out at 94%; in the experiment on Plasmodium falciparum [2], 56%; in the experiment on HepG2, 21%.
Regarding `Cc1ccccc1NC(=O)NC1CCN(CCCCCNC(=O)/C=C/c2ccc(Cl)c(Cl)c2)CC1`, the figures for the Inhibition with Plasmodium falciparum [1], with Plasmodium falciparum [2] and with HepG2 were 100%, 20% and 13%, respectively.
On the same counts, the results for `Cc1cc(C=C(P(=O)(OC(C)C)OC(C)C)P(=O)(OC(C)C)OC(C)C)c2ccccc2c1O` are 85%, 54% and 15%.
For `CCCN(CC1CC1)c1ncc(-c2cccc(CNCCC3CCCN3C)c2)cn1` (centres undefined), the Inhibition was found to be 98% in the experiment with Plasmodium falciparum [1], 43% with Plasmodium falciparum [2] and 77% with HepG2.
As to `CCOc1ccc(-c2nc(NC(=O)COc3ccc(OC)cc3)sc2C)cc1`, the Inhibition in the experiment on Plasmodium falciparum [1] was determined as 99%; with Plasmodium falciparum [2], 87%; with HepG2, 0%.
For `CCn1c(-c2nonc2N)nc2c(-c3ccc(CO)o3)ncc(OCCCN)c21.O=C(O)C(F)(F)F`, the Inhibition was found to be 93% with Plasmodium falciparum [1], 97% in the experiment with Plasmodium falciparum [2] and 0% in the experiment on HepG2.
As for `CNC(=O)c1cnc(Nc2ccc(OCC(O)CN(C)C)cc2)nc1Nc1cccc(Br)c1.O=C(O)C(F)(F)F` (centres undefined), the Inhibition in the experiment on Plasmodium falciparum [1] came to 100%; in the experiment with Plasmodium falciparum [2] it was 100%; in the experiment with HepG2 it was 68%.
Consider `COc1ccc2nccc([C@@H](O)CN3CCC(NC(=O)C(c4cc5ccccc5o4)N4CCN(c5ccccc5OC)CC4)CC3)c2c1` (some centres undefined), for which the results for the Inhibition in the experiment on Plasmodium falciparum [1], in the experiment on Plasmodium falciparum [2] and in the experiment with HepG2 were 99%, 83% and 14%, respectively.
On the same counts, the results for `COc1ccc(Nc2nc(C)cc(NC3CCCC3)n2)cc1` are 98%, 59% and 34%.
Turning to `CCc1c(C(=O)NC2CCC(N3CCC(c4ccccc4OC)CC3)CC2)[nH]c2ccc(OC)cc12` (centres undefined), the Inhibition is given as 100% in the experiment with Plasmodium falciparum [1], 99% in the experiment on Plasmodium falciparum [2] and 43% with HepG2.
The matching figures for `CCn1cc(C=C2Oc3c(ccc(O)c3CN3CCCCC3)C2=O)c2cc(OC)ccc21`: 99%, 99% and 0%.
`CC(C)(C)c1ccc(OC(=O)c2ccc(NC(=O)N[C@@H](Cc3ccc(O)cc3)C(=O)NC3CCN(Cc4ccc(O)cc4)C3)cc2)cc1.O=C(O)C(F)(F)F` (some centres undefined): the values for the Inhibition with Plasmodium falciparum [1], in the experiment with Plasmodium falciparum [2] and in the experiment on HepG2 were 92%, 67% and 0%, respectively.
The matching figures for `CN1CCN(CCCN(Cc2ccc(-c3cccc(CNCc4ccc5c(c4)OCO5)c3)cc2)C(=O)Nc2ccccc2)CC1.O=C(O)C(F)(F)F`: 100%, 87% and 51%.
As to `CS(=O)(=O)c1ccc2[nH]c(-c3cc(-c4cccc(F)c4)cnc3N)nc2c1.O=C(O)C(F)(F)F`, the Inhibition is 100% with Plasmodium falciparum [1], 71% in the experiment on Plasmodium falciparum [2] and 33% with HepG2.
The matching figures for `Cc1c(Cl)ccc2c(C(=O)Nc3ccncc3)cc(-c3cccnc3)nc12`: 99%, 83% and 16%.
On the same counts, the results for `CC(C)CN1CCCN(Cc2cccc(NC(=O)c3ccc(-c4ccccc4)cc3)c2)CC1.O=C(O)C(F)(F)F` are 99%, 24% and 30%.
On the same counts, the results for `CCNC[C@@H](O)[C@H](Cc1ccccc1)NC(=O)c1cc2c3c(c1)c(CC)cn3CCS(=O)(=O)N2C.O=CO` are 99%, 65% and 0%.
`Cc1cnc(C(=O)Nc2cccc(-c3ccc(-c4nc5cc(C(F)(F)F)ccc5[nH]4)s3)c2)cn1`: the results for the Inhibition with Plasmodium falciparum [1], in the experiment with Plasmodium falciparum [2] and in the experiment with HepG2 were 86%, 14% and 35%, respectively.
Take `CSc1c(CNCCCNc2cc(=O)c3ccccc3[nH]2)[nH]c2ccccc12`: the Inhibition is recorded as 87% in the experiment with Plasmodium falciparum [1], 21% with Plasmodium falciparum [2] and 0% in the experiment with HepG2.
Regarding `CCOc1c(CNCCCNc2nc3ccccc3[nH]2)cc(Br)cc1OC.Cl`, the Inhibition in the experiment on Plasmodium falciparum [1] was found to be 99%; in the experiment with Plasmodium falciparum [2], 0%; with HepG2 it was 29%.
The matching figures for `CN1CCN(CC(=O)Nc2cccc(-c3cccc(-c4nc5ccccc5[nH]4)c3)c2)CC1`: 90%, 27% and 11%.
`Cn1nccc1C(=O)NCCNCc1ccc(-c2cccc(-c3nc4cc(C(F)(F)F)ccc4[nH]3)c2)cc1.O=C(O)C(F)(F)F`: the Inhibition amounted to 100% in the experiment on Plasmodium falciparum [1], 99% with Plasmodium falciparum [2] and 51% in the experiment on HepG2.
The matching figures for `CO/C(=C\C=C\c1cc2cc(Cl)c(Cl)cc2[nH]1)C(=O)NCCCN1CCC(c2ccccc2)CC1`: 100%, 92% and 33%.
